Assay results from PubChem BioAssay AID488847 (NMMLSC, 2010).
Values joined by “and” are separate entries in the source; they are usually repeats but may differ in a detail not shown here. Equal values may be shown once. In all, about 330,000 compounds went through this assay and about 1,900 (0.58%) were called active.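 Rule for the calls: active = inhibition of aptamer binding above 40%, roughly 3 SD of noise, on plates passing a quality check; inactive = the rest.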 Shown is part of a subset that was picked to be rich in actives. The source holds several records for some structures; these can differ, active in one and inactive in another.

molecular target: Beta-adrenergic receptor kinase 1 (Homo sapiens) (UniProt P25098); experiment: compounds blocking aptamer binding on GRK2 – biochemical, human GRK2, bead flow cytometry, HTS, primary screen (AID 488847); settings: FAM-aptamer displacement from GRK2, at 10 µM, stronger effect = higher value;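 note: median bead fluorescence of bound FAM aptamer so fluorescent compounds give negative values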
Sequence (P25098 whole entry, looked up): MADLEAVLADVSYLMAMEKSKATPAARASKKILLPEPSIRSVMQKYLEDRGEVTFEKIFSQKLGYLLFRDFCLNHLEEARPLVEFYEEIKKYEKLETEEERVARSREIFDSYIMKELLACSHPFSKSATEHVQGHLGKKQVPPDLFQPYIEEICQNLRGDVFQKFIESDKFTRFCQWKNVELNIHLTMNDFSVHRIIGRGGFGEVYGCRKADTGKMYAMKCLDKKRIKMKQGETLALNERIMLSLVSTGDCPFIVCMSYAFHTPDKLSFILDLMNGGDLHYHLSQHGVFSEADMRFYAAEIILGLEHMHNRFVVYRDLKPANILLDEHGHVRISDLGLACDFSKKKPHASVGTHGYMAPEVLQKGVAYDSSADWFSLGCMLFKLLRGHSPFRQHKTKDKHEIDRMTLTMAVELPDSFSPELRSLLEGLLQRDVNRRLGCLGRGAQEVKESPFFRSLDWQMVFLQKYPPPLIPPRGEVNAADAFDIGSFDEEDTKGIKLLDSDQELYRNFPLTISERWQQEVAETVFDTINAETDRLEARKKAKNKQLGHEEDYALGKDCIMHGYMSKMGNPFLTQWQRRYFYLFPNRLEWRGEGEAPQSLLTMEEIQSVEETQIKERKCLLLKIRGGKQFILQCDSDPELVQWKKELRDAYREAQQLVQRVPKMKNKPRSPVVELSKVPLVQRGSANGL

SMILES | inhibition of aptamer binding
CC(=O)Nc1cccc(C(=O)OCC(=O)c2ccc3c(c2)OCO3)c1 | 0% (inactive)
CCOC(=O)C1CCCN(Cc2nc(N)nc(Nc3ccc(C)cc3)n2)C1 (configuration not stated) | 60% (active)
COc1ccc(C(=O)NCCSc2ccccc2C)cc1 | 0% (inactive)
COc1cccc(OC)c1C(=O)Nc1ccc2c(c1)n(C)c(=O)n2C | 1% (inactive)
Cc1ccccc1-n1cc(CNC(=O)CC2C(=O)NCCN2C/C=C/c2ccccc2)cn1 (configuration not stated) | 0% (inactive)
CCOc1cccc(OCCCOc2cccc3cccnc23)c1 | 1% (inactive)
CC1CCCCC1NC(=O)c1cc(=O)[nH]c2ccccc12 (configuration not stated) | 0% (inactive)
CC(Sc1nnc(-c2ccccc2F)n1C1CC1)C(N)=O (configuration not stated) | 0% (inactive)
COc1cccc(C2SCC(=O)N2c2cccc(C)c2)c1OC (configuration not stated) | 2% (inactive)
NC(=O)c1nnsc1-c1ccc(-c2snnc2C(N)=O)cc1 | 1% (inactive)
O=C(NCC12CC3CC(C1)CC(CNC(=O)N1CCCC1)(C3)C2)N1CCCC1 | 54% (active)
CO/N=C(\C(=O)N[C@@H]1C(=O)N2C(C(=O)O)=C(COC(C)=O)CS[C@H]12)c1csc(N)n1 (stereo in doubt) | 0% (inactive) and 38% (inactive) and 1% (inactive)
CCOC(=O)c1ccc(S(=O)(=O)N(CCO)Cc2cc3cc(OC)c(OC)cc3[nH]c2=O)cc1 | 0% (inactive)
O=S(=O)(c1ccc(NC(=S)NN=C(C2CC2)C2CC2)cc1)N1CCOCC1 | 1% (inactive)
O=c1[nH]c(CCl)nc2cc(-c3ccc(Cl)cc3)sc12 | 0% (inactive)
CCOC(=O)c1sc2nc(CSc3ccccc3)[nH]c(=O)c2c1C | 75% (active)
Cc1ccc(OCC(=O)Oc2ccccc2[N+](=O)[O-])cc1 | 1% (inactive)
CCc1nn(CCCN2CCN(c3cccc(Cl)c3)CC2)c(=O)n1CCOc1ccccc1 | 43% (active) and 0% (inactive)
COc1ccc(C2c3ccc(O)cc3Oc3ncn(CCCO)c(=N)c32)cc1OC (configuration not stated) | 0% (inactive)
CN(C)CC(C)(C)CNC(=O)c1cc(Br)cc(Br)c1O | 6% (inactive)
COc1ccccc1N1CCN(CC(=O)Nc2ccnn2C2CCCC2)CC1 | 0% (inactive)
CCOc1ccc(-n2c(SCC(=O)OC)nc3sc4c(c3c2=O)CCN(C)C4)cc1 | 1% (inactive)
COc1ccc(NC(=O)CCS(=O)(=O)c2cc3c(cc2Cl)NC(=O)CO3)cc1OC | 0% (inactive)

SMILES | inhibition of aptamer binding
CCCCn1c(N)c(N(CCC(C)C)C(=O)c2ccc(COc3ccccc3)o2)c(=O)[nH]c1=O | 1% (inactive)
Cc1ccc(C(C)NC(=O)Cn2nc(C)c([N+](=O)[O-])c2C)cc1 (configuration not stated) | 2% (inactive)
S=c1nc2ccccc2c2nc(-c3cccnc3)[nH]n12 | 0% (inactive)
COc1cccc(OC)c1C(=O)Nc1ccc(Cc2ccncc2)cc1 | 55% (active)
CC(C)(C)Nc1nc(-c2ccccn2)nc2ccccc12 | 0% (inactive)
Cc1ccccc1-c1nnn(CC(=O)c2ccc(S(=O)(=O)N3CCCC3)cc2)n1 | 47% (active)
Cc1cc2cc(CNC(=O)c3cccs3)ccc2[nH]1 | 44% (active)
CCC1Oc2ccccc2N(CC(=O)NCCCN2CCN(CC)CC2)C1=O (configuration not stated) | 0% (inactive)
COc1ccc(Cl)cc1NC(=O)CCS(=O)(=O)c1cc2c(cc1C)NC(=O)CO2 | 80% (active)
Cn1c(=O)[nH]c(=O)c2c1nc(N1CCN(C(c3ccccc3)c3ccccc3)CC1)n2CCO | 43% (active)
COc1ccccc1C(=O)N(Cc1ccc(C)o1)C1CCS(=O)(=O)C1 (configuration not stated) | 43% (active)
O=C(NNC(=S)NC1CC2CCC1C2)c1ccc(Cl)cc1 (configuration not stated) | 2% (inactive)
O=C(OCc1ccccc1F)c1ccc2c(c1)OCCO2 | 0% (inactive)
CCOC(=O)CN(C(=O)CN1CCOCC1)c1ccc(Br)cc1 | 0% (inactive)
O=C(N/N=C/c1cccc(Br)c1)c1ccc(N2CCCC2=O)cc1 | 0% (inactive)
Cc1cc(C)n(C(=O)c2ccc(S(=O)(=O)N3CCCC3)cc2)n1 | 2% (inactive)
CCNc1nc(NC(C)C)nc(OCCOC(=O)c2ccccc2)n1 | 0% (inactive)
Cc1nc(S(=O)(=O)c2ccc(Br)cc2)nc2c1CCC2 | 5% (inactive)
C=CCNC(=O)CC12CC3CC(C1)CC(CC(=O)NCC=C)(C3)C2 | 1% (inactive)
c1ccc(CC2CCN(c3nc4ccccc4n4cnnc34)CC2)cc1 | 0% (inactive)
Nc1cc(N2CCCCCC2)c2nonc2c1[N+](=O)[O-] | 0% (inactive)
CCOc1ccc(-n2c(SCC(=O)Nc3ccc(OC)cc3)nc3sc4c(c3c2=O)CCN(C)C4)cc1 | 0% (inactive)
O=[N+]([O-])c1cccc2ncccc12 | 4% (inactive)

SMILES | inhibition of aptamer binding
O=c1ccc2c(-c3ccccc3S(=O)(=O)O)c3ccc(O)c(O)c3oc-2c1O | 75% (active)
COc1ccc(C2=NN(C(=O)CSc3nc(=O)n4ccc(C)cc4n3)C(c3ccc(C)cc3)C2)cc1 (configuration not stated) | 2% (inactive)
CCc1ccc2oc(=O)cc(CN3CCCCC3C)c2c1 (configuration not stated) | 0% (inactive)
Brc1ccc(-c2nnc(-c3ccccc3)o2)o1 | 5% (inactive)
Cc1ccc(C(=O)OCC(=O)N2CC(C)CC(C)C2)cc1S(=O)(=O)N1CCCCC1 (configuration not stated) | 2% (inactive)
O=C(NC1CC1)C1=C[C@H](c2coc3ccccc3c2=O)C[C@H](OCCCCO)O1 | 2% (inactive)
COc1ccc(CNc2nc(NCc3ccc(OC)cc3)c3ncn(C4CCCC4)c3n2)cc1 | 0% (inactive)
COCCn1c(N)c(NCc2ccccc2)c(=O)[nH]c1=O | 47% (active)
CN(CCc1ccccn1)S(=O)(=O)c1ccc2c3c(cccc13)C(=O)N2 | 0% (inactive)
O=C(N1CCCC1)C12CC3CC(C1)CC(C(=O)N1CCCC1)(C3)C2 | 3% (inactive)
Cc1nn2cc(-c3ccc(Cl)cc3)cnc2c1Br | 4% (inactive)
O=[N+]([O-])c1ccccc1S(=O)(=O)Nc1cccc2cccnc12 | 46% (active)
Cc1ccc(NC(=O)COc2ccc(/C=C3/NC(=O)NC3=O)cc2)cc1 | 0% (inactive)
CCc1cc2c(=O)c(-c3nc4ccccc4n3C)c(CCCC(=O)O)oc2cc1OC(=O)C(C)(C)C | 1% (inactive)
CCOC(=O)C1CCN(C(c2cc3cc(C)cc(C)c3[nH]c2=O)c2nnnn2C2CCCCC2)CC1 (configuration not stated) | 0% (inactive)
CC1=CC(C)(C)NC(=S)N1NC(=O)c1ccccc1Cl | 1% (inactive)
CN(CC(=O)Nc1ccc(Cl)c(C(F)(F)F)c1)C(=O)CCC(=O)c1ccccc1 | 1% (inactive)
CCOc1cc2[nH]c(=S)n(Cc3ccc(C(=O)N4CCN(C)CC4)cc3)c(=O)c2cc1OCC | 0% (inactive)
Cc1ccc(C)c(NC(=O)C2CC(=O)N(C(C)C)C2)c1 (configuration not stated) | 2% (inactive)
C/C(=N\Nc1nc(Nc2ccccc2)nc(N2CCOCC2)n1)c1cccs1 | 0% (inactive)
O=C(NCc1cccc(Cl)c1)C1CCN(c2nnc(N3CCCC3=O)s2)CC1 | 0% (inactive)
Cc1ccc(C(=O)COC(=O)CCCC(=O)NC2CCCCC2)cc1[N+](=O)[O-] | 0% (inactive)
O=C1c2ccccc2C2=Nc3ccccc3SC(c3ccccc3F)C12 (configuration not stated) | 0% (inactive)

SMILES | inhibition of aptamer binding
O=C1CSC(=O)N1CCOCCN1C(=O)CSC1=O | 3% (inactive)
NC(=O)C1CCN(C(=O)c2ccc3c(=O)n(Cc4cccc(Br)c4)c(=S)[nH]c3c2)CC1 | 69% (active)
CN(C(=O)CC(NC(=O)c1ccccc1)(c1ccccc1)c1ccccc1)c1ccccc1 | 1% (inactive)
CC(C)CN(C(=O)COC(=O)c1ccc2ccccc2c1)c1c(N)n(Cc2ccccc2)c(=O)[nH]c1=O | 0% (inactive)
COc1ccccc1CNC(=O)c1ccc(CS(=O)(=O)c2ccccc2)o1 | 0% (inactive)
CSc1nc2ccccc2c(=O)n1Cc1ccc(F)cc1 | 76% (active)
COc1ccc(CN2C3CCCC2CC(NC(=O)c2cccc(F)c2)C3)cc1 (configuration not stated) | 0% (inactive)
COc1ccc(C2C(C#N)=C(N)Oc3cc(N)ccc32)cc1OC (configuration not stated) | 0% (inactive)
O=C(O)c1ccc2c(c1)C(=O)N(c1ccc(/C=C/C(=O)c3ccccc3)cc1)C2=O | 46% (active)
CC1(c2cccc([N+](=O)[O-])c2)CC(C)(C)N(C(=O)c2ccccc2)c2ccccc21 (configuration not stated) | 0% (inactive)
CC(C)CN(C(=O)c1cccc(S(=O)(=O)N2CCCCC2)c1)C1CCS(=O)(=O)C1 (configuration not stated) | 92% (active)
CSc1nnc(SCc2nc3sc(C(=O)O)c(C)c3c(=O)[nH]2)s1 | 13% (inactive)
CN(C(=O)c1cccc([N+](=O)[O-])c1)c1ccccc1C(=O)NCc1ccccc1 | 1% (inactive)
CC(C)CN(C(=O)c1ccc2c(c1)OCO2)C1CCS(=O)(=O)C1 (configuration not stated) | 2% (inactive)
CSc1ccc(/C=C2\NC(=O)NC2=O)cc1 | 46% (active)
CCCc1nc2ccccc2c(=O)n1NC(=O)c1c(O)c2ccccc2[nH]c1=O | 92% (active)
CC[C@@H](C)[C@@H]1CN([C@@H](C)CN2CCC[C@H]2CN2C(N)=NC[C@H]2C(C)C)C(=N)N1CCc1ccc(Cl)c(Cl)c1 | 0% (inactive)
NC(=O)c1ccsc1NC(=O)COC(=O)Cc1n[nH]c(=O)c2ccccc12 | 2% (inactive)
Cc1ccc(C)c(S(=O)(=O)N2CCN(c3ncnc4sccc34)CC2)c1 | 2% (inactive)
O=C(Nc1nnc(-c2ccco2)o1)c1ccc(S(=O)(=O)N2CCOCC2)cc1 | 0% (inactive)
O=C1CCCCC1Sc1ccc(Cl)cc1[N+](=O)[O-] (configuration not stated) | 1% (inactive)
CCOC(=O)N1CCC(NC(=O)C(C)n2c3ccccc3c3cnn(C)c(=O)c32)CC1 (configuration not stated) | 4% (inactive)
COc1cc(C)ccc1OCC(=O)OCC(=O)c1ccc[nH]1 | 0% (inactive)
